Screening results deposited in PubChem by National Center for Advancing Translational Sciences (NCATS).
RORgamma inh = ROR gamma (mouse) transcription inhibition; P51450; Drosophila S2 Gal4-RORgamma UAS-luciferase reporter, 20 h; Potency, µM (doses to about 53.6 µM), for inactives: top-dose activity change, negative = inhibition, usual class: inhibitors; 310,000 compounds, 5.4% hits; also: potency is read from the fitted curve at half-maximal effect; % is scaled to controls: 0 for no effect and ±100 for the full control effect; nearly all actives have a fitted effect of over 60% in size
Target sequence (P51450 whole entry, looked up, the tested form may be a part): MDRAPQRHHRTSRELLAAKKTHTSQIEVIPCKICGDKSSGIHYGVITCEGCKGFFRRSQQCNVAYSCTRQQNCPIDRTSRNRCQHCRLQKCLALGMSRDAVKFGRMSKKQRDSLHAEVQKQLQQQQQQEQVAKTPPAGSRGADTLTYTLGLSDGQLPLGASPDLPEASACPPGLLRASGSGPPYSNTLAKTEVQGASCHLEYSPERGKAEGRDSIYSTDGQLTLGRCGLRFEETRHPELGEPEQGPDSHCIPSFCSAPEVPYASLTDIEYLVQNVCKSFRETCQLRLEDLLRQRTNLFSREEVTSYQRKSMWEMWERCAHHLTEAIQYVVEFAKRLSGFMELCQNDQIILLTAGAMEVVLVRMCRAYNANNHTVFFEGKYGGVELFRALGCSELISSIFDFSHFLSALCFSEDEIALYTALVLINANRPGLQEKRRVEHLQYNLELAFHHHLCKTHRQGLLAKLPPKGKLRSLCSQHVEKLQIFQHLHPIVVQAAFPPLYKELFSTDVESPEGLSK
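A Gal4/UAS one-hybrid system in insect cells: metallothionein-promoter Gal4–ROR gamma fusion plus Photinus luciferase reporter. Copper sulfate 700 uM final, 20 hr ambient incubation, luminescent detection after 10 min with reagent.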
IL-1B inflam inh = inflammasome signaling inhibition, IL-1 beta readout; THP-1 LPS/ATP IL-1B secretion, AlphaLISA, 16 h; stronger effect = lower value; activity change, % at 57.5 µM; 360,000 compounds, 4.7% hits; in the data active = activity change below about -50%; inconclusive = mostly about -30% to -49%; also: % is scaled to controls: 0 for no effect and ±100 for the full control effect
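Secreted IL-1B measured by AlphaLISA bead assay after 16 h compound exposure of THP-1 cells; compounds (final up to 57.5 uM) added 1 h before LPS (250 ng/mL) and ATP (1.25 mM) stimulation; lower signal means less secretion.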
VP16 counter = counter-screen for ROR gamma inhibitors: Gal4-VP16 reporter. Drosophila S2 Gal4-VP16 UAS-luciferase, luminescence, 20 h. Potency, µM (titrated, usually from 53.6 µM), for the others: at the highest dose activity, negative = inhibition, usual class: inhibitors. 310,000 compounds, 3.5% hits. AID 2546;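 also: Gal4-VP16 expression switched on by copper sulfate through the metallothionein promoter; potency is read from the fitted curve at half-maximal effect; % is scaled to controls: 0 for no effect and ±100 for the full control effect; nearly all actives have a fitted effect of over 50% in size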
MCF10A rerep = induces DNA re-replication in MCF 10a normal breast cells; MCF 10A DNA re-replication, Hoechst nuclear intensity, 48 h; Potency, µM (doses to about 46.1 µM), for inactives: at the top dose activity, positive = re-replication, actives largely listed as activators; 350,000 compounds, 2.9% hits; AID 624296; also: potency is read from the fitted curve at half-maximal effect; % of control where 0% means no effect; nearly all actives have a fitted effect of over 50% in size
SW480 rerep = induces DNA re-replication in SW480 colon adenocarcinoma cells; SW480 DNA re-replication, Hoechst DNA content imaging, 48 h; Potency, µM (series often up to 46.1 µM), inactives show at the top dose re-replication activation, most hits filed as activators; 340,000 compounds, 1.8% hits; AID 624297; also: potency is read from the fitted curve at half-maximal effect; % of control where 0% means no effect; nearly all actives have a fitted effect of over 55% in size
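250 cells/well; 23 nL cpd via pin tool; 48 hr, 37 C, 5% CO2; Hoechst 40 min; imager read of total nuclear intensity, ex 405/em 500-530 nm.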
* hit, by the source's call; i = inactive; ? = inconclusive; nt = not tested or not shown; [ ] = another dose, or the depositor's remark. An excerpt weighted towards active compounds, which were near 11% of everything screened. Unless noted, calls follow the shape of the dose curve; as a rule, active = well fitted curve in the direction sought with a large enough effect; inconclusive = small, poorly fitted or top-dose-only effect, or another doubt; inactive = no such curve, though single readings can be large; an effect the other way counts as inactive or inconclusive.

SMILES	RORgamma inh	IL-1B inflam inh	VP16 counter	MCF10A rerep	SW480 rerep
CN(c1ccccc1)S(=O)(=O)c1ccc(Cl)nc1	5%	0	3%	-1%	5%
COc1ccc(-c2csc(C(C)(O)c3cccc(F)c3)n2)cn1 (stereo unspecified)	nt	13	nt	nt	nt
COc1ccc(OC)c(CN2CCC(C(=O)N3CCOCC3)CC2)c1	-14%	3	-12%	?	0.52µM*
CCN(C(=O)CN1C(=O)S/C(=C\c2ccc(F)cc2)C1=O)C1CCS(=O)(=O)C1 (stereo unspecified)	?	-16	29%	0%	-7%
COc1ccc(C(=O)C2CCCN(Cc3cc(C)c(O)c(C)c3)C2)c(OC)c1 (stereo unspecified)	20%	?	4%	8%	0%[9.22 µM]
COC(=O)C(Cc1ccc(O)cc1)NC(=O)c1ccc2c(c1)OCCO2 (stereo unspecified)	0.63µM*	-98*	2µM*	0%	0%
O=C(NCCCN1CCCC1=O)C(=O)NCC1OCCCN1S(=O)(=O)c1cc(F)ccc1F (stereo unspecified)	-6%	i	-10%	0%	-24%
O=C(Nc1ccc(Cc2ccncc2)cc1)c1ccc(Br)o1	42%	?	23%	16%	12%
C=CC[C@@H](CC(=O)N(CCO)Cc1ccccc1)C(=O)N[C@H](COC(=O)[C@@H](CC=C)Cc1ccc(F)cc1)C(C)(C)C	nt	-83*	nt	21%	?
CC(C)NC(=O)c1onc(CSc2cccc3ccccc23)c1C(=O)O	18µM*	51	?	-2%	-3%
Cc1cc(N2CCCC2)nc2ccc(NC(=S)NCCCN3CCC(C)CC3)cc12	-12%	-140*	-10%	18µM*	?
COc1ccc2c(c1)[C@H]1[C@H](CO2)[C@H](c2ccccc2)[C@]2(C)C(=O)Nc3cc(Cl)ccc3C(=O)N12	nt	-20	nt	16µM*	?
Cc1ccc(S(=O)(=O)N(C)CC(=O)NCCCn2ccnc2)cc1	6%	3	3%	12%	-2%
Cc1ccc(C)n1N1C(=O)/C(=C\c2ccc(Cl)cc2)SC1=S	40%	-91*	-3%	?	6%
COc1ccccc1-c1cc(C(=O)N/N=C\c2cn(C)nc2C)c2ccccc2n1	?	1	-8%	-34%	-2%
CCc1nc2ccc(C(=O)Nc3cccc(OC)c3)cn2c1N(CC)Cc1cccc(Br)c1	nt	-57*	nt	nt	nt
CCOC(=O)c1cccc(C(=O)Nc2nc3ccc(OC)cc3s2)n1	11µM*	-15	?	-1%	-18%
Cc1ccc(Cc2c(-c3cccc(Br)c3)nc3cc(C)c(Br)c(C)n23)cc1	nt	0	nt	nt	nt
O=C(OC1CCOC1=O)c1ccccc1C(=O)c1ccc(Cl)c([N+](=O)[O-])c1 (stereo unspecified)	nt	-27	nt	4.6µM*	?
O=C(N/N=C1\CC2CC=CC12)c1ccc(O)cc1 (stereo unspecified)	2.5µM*	-6	4.5µM*	3%	16%
CC(C)C(=O)N1CCCCCCN1C(=O)C(C)C	nt	13	nt	nt	nt
O=C(CC[C@H]1O[C@@H](n2ccc(=O)[nH]c2=O)[C@H](O)[C@@H]1O)NCC(c1ccccc1)c1ccccc1	nt	0	nt	nt	nt
Cc1ccc(N(C(C)C(=O)N2CCC(C)CC2)S(C)(=O)=O)cc1C (stereo unspecified)	-42%	7	4%[0.365 µM]	-14%	?
Cn1cnc([N+](=O)[O-])c1Sc1nc(N)nc2c1ncn2C1OC(CO)C(O)C1O (stereo unspecified)	nt	-19	nt	2.1µM*	5.8µM*
Cc1cccc(C(=O)N2CCN(Cc3nc4sc5c(c4c(=O)[nH]3)CCCC5)CC2)c1	1%	19	2%	-25%	-9%
SMILES	RORgamma inh	IL-1B inflam inh	VP16 counter	MCF10A rerep	SW480 rerep
CC(=O)c1ccc(NC(=S)NC(NC(=O)c2ccco2)C(Cl)(Cl)Cl)cc1 (stereo unspecified)	-38%	-19	15%	10%	-5%
Clc1ccc(-c2nnc3n2CCCCC3)cc1	13%	71	5%	1%	0%[9.22 µM]
O=C(c1cccnc1)N1CCN(C/C=C/c2ccccc2)CC1	22%	23	4%	6%	-9%
CCN(CC)c1cc(C)c(C#N)c2nc3ccccc3n12	15%	30	-1%	0%	4%
CCOC(=O)c1c(NC(=O)COC(=O)c2ccc(C)s2)sc2c1CC(C)(C)NC2(C)C	nt	-59*	nt	14%	?
C[C@H](NC(=O)c1nc[nH]c1C(=O)N[C@@H](C)c1ccccc1)c1ccccc1	nt	9	nt	?	1%
COc1ccc(NC(=O)CCS(=O)(=O)c2ccccc2Cl)cc1S(=O)(=O)Nc1ccc(Cl)cc1	37%	-14	10%	16µM*	?
Cc1cccc(N2CCN(C(=O)NC3CCCCC3)CC2)c1C	?	-56*	-7%	18%	-35%
C=CCNC(=O)/C(C#N)=C/c1ccccc1OCc1ccc(C(=O)OC)cc1	?	-3	-9%	4.6µM*	24%
O=[N+]([O-])c1ccc(-n2nnnc2-c2ccccc2)c([N+](=O)[O-])c1	4µM*	-64*	5.6µM*	4.1µM*	5.2µM*
CC[Si](CC)(CC)O[C@H]([C@@H](C)COCOC)[C@@H](C)COCc1ccc(OC)cc1	17%	nt	-4%	nt	nt
C/C(CCN1CCCCc2nc(C)c(C)cc21)=N\O[C@@H](C)c1cc(-c2c(C)cc(C)cc2C)no1	-28%[10 µM]	nt	6%[10 µM]	nt	nt
COc1ccccc1N(Cc1ccccc1)S(=O)(=O)c1cccc(C(=O)Nc2ncccc2C)c1	nt	-3	nt	15%	3%
COc1ccc(-c2csc3nc(C)nc(N4CCC(C)CC4)c23)cc1OC	7.1µM*	9	11%[10 µM]	?	19%
C=CCNc1nc2cc(-c3ccccc3OC)sc2c(=O)n1C	nt	13	nt	nt	nt
Cc1cc(NC(=O)COC(=O)C2CC(=O)N(c3ccc(Cl)cc3)C2)no1 (stereo unspecified)	3%	10	-3%	-31%	-30%
CCCCC[C@H](C)N1C[C@H](COCc2ccccc2)Oc2cc(N3CCC[C@H]3COC)ccc2S1(=O)=O	nt	0	nt	nt	nt
O=C1CC(=O)Nc2ccccc2N1	nt	-6	nt	nt	nt
CN(CC(=O)Nc1c(Cl)cccc1Cl)C(=O)C1CC(=O)N(Cc2ccccc2)C1 (stereo unspecified)	nt	5	nt	1%	1%
COc1ccc(Nc2cc(C)c3cc([N+](=O)[O-])ccc3n2)cc1	18%	-21	8%	-13%	10%
CC(=O)N1CCOc2ccc(S(=O)(=O)N(C)c3cccc(C)c3)cc21	-19%	32	7%	?	?
CC1(C)CC[C@]2(C(=O)O)CC[C@]3(C)C(=CCC4[C@@]5(C)CC[C@H](O)C(C)(C)C5[C@H](O)C[C@]43C)C2C1 (stereo partly specified)	-21%	nt	-11%	nt	nt
Cc1cc(N2CCN(C)CC2)nc2ccc(NC(=S)NCCCN3CCc4ccccc4C3)cc12	?	-92*	-21%	?	?
Cc1ccc(C(=O)N/N=C\c2ccc([N+](=O)[O-])s2)cn1	2.8µM*	-5	3.2µM*	-4%	?
CC(=O)Nc1ccc(SCC(Cc2ccccc2)N2CCN(CCc3ccccc3)CCC2=O)cc1 (stereo unspecified)	?	nt	4%	nt	nt
O=C1C(Cl)=C(NCCN2CCCCC2)C(=O)c2ccccc21	10µM*	-101*	?	?	29%
COc1ccc(C2CC(c3cccs3)=NN2C(=O)CCC(=O)O)cc1 (stereo unspecified)	-12%[1.91 µM]	5	6%	0%	-4%
Cc1ccccc1Oc1ncnc2oc(-c3ccccc3)cc12	-15%	-16	9%	?	-2%
COCCNC(=O)c1cc2c(s1)-c1ccc(Cl)cc1SC2	9%	-57*	?	?	29%
